# Results: PubChem BioAssay (EPA / NIEHS)
# Where “and” joins values, the source holds several entries; their conditions need not be identical. Equal entries are not always repeated. Results filed as inconclusive are left out. More than one record can exist for a structure, and the calls need not agree. Calls of active or inactive are those of the source. How the source made its calls: active means hit-call score of the fitted dose curve at least 0.9, where 1 is the maximum; inconclusive means response in the unintended direction; inactive means score below 0.9.
# Assay: Tanguay_ZF_120hpf_EYE_legacy: (Legacy) Oregon State University Tanguay Lab 120 Hour Post-fertilization zebrafish Assay for Eye Malformation (AID 2283636);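 further: binary presence or absence of eye malformation scored by brightfield in 120 hpf larvae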
# Description: Tanguay_ZF_120hpf_legacy is a whole embryo, multiplexed endpoint assay using zebrafish larvae exposed for 120 hours post fertilization on a 96-well plate.Tanguay_ZF_120hpf_EYE_legacy is one of one assay component(s) measured or calculated from the Tanguay_ZF_120hpf_legacy assay. It is designed to make measurements of zebrafish development as detected with brightfield microscopy of developing zebrafish embryos.Data from the assay component Tanguay_ZF_120hpf_EYE_legacy was analyzed into 1 assay endpoints. This assay endpoint, Tanguay_ZF_120hpf_EYE_legacy, was analyzed in the positive analysis fitting direction relative to DMSO as the negative control and baseline of activity. Using a type of morphology reporter, gain-of-signal activity can be used to understand changes in developmentals as they relate to the whole embryo. To generalize the intended target to other relatable targets, this assay endpoint is annotated to the zebrafish development intended target family, where the subfamily is embryonic eye development.
# Zebrafish husbandry: Tropical 5D wild-type adult zebrafish were housed in at an approximate density of 1000 per 100 gallon tank at the Sinnhuber Aquatic Research Laboratory, Oregon State University, Corvallis, OR. Each tank was kept at standard laboratory conditions of 28C on a 14-h light/10-h dark photoperiod in fish water consisting of reverse osmosis water supplemented with a commercially available salt (Instant Ocean). Spawning funnels were placed into the tanks the night prior, and embryos were collected and staged. To increase bioavailability, the chorion was enzymatically removed using pronase (63.6mg/ml, >/= 3.5U/mg, Sigma-Aldrich: P5147) at 4 hours post fertilization (hpf) using a custom automated dechorionator.Chemical exposures: Six hpf dechorionated embryos were placed 1 embryo per well in a 96-well plate prefilled with 90 ul of EM using automated embryo placement systems (AEPS). Ten microliters of each row of dilution plate 2 was added to 2 exposure plates. The final DMSO concentration used was 0.64% (vol/vol). Thirty-two embryos were also exposed to 5uM trimethyltin chloride (positive control). Plates were sealed to prevent evaporation and foil covered to reduce light exposure and kept in a 28C incubator. Embryos were statically exposed until 120 hpf. At 24 hpf, embryos were assessed for photomotor response using a custom photomotor response analysis tool (PRAT) and for developmental toxicity endpoints (MO24: mortality at 24 hpf, DP: developmental progression, SM: spontaneous movement, and NC: notochord distortion). At 120 hpf, locomotor activity was measured using Viewpoint Zebralab and assessed for 18 endpoints. Zebrafish acquisition and analysis program (ZAAP), a custom program designed to inventory, acquire, and manage zebrafish data, was used to collect developmental endpoints as either present or absent (i.e., binary responses were recorded). If mortality occurred for an embryo (at either 24 or 120 hpf), the non-mortality endpoints were not measured.
SMILES,AC50,outcome
CN1CSC(=S)N(C)C1,34.9 µM (active),–
O=C1c2ccccc2C(=O)N1SC(Cl)(Cl)Cl,–,inactive
COP(=S)(OC)Oc1ccc([N+](=O)[O-])cc1,–,inactive
Oc1cc(Cl)ccc1Oc1ccc(Cl)cc1Cl,–,inactive
O=S1OCC2C(CO1)C1(Cl)C(Cl)=C(Cl)C2(Cl)C1(Cl)Cl (stereo not given),–,inactive
CCOC1Oc2ccc(OS(C)(=O)=O)cc2C1(C)C (stereo not given),–,inactive
CC(C)(C)C(O)/C(=C\c1ccc(Cl)cc1Cl)n1cncn1 (stereo not given),37.4 µM (active),–
CC1(C)C(C=C(Cl)Cl)C1C(=O)OC(C#N)c1ccc(F)c(Oc2ccccc2)c1 (stereo not given),–,inactive
CNC(=O)Oc1cccc(N=CN(C)C)c1,–,inactive
N#Cc1c(Cl)c(Cl)c(Cl)c(C#N)c1Cl,–,inactive
O=S(=O)(O)C(F)(F)C(F)(F)C(F)(F)C(F)(F)C(F)(F)C(F)(F)C(F)(F)C(F)(F)F,37 µM (active),inactive
CC(C)N(C(=O)COc1nnc(C(F)(F)F)s1)c1ccc(F)cc1,–,inactive
COP(=S)(OC)Oc1ccc(SC)c(C)c1,–,inactive
O=C(Nc1ccccc1)Nc1cnns1,–,inactive
O=[N+]([O-])c1c(Cl)c(Cl)c(Cl)c(Cl)c1Cl,–,inactive
CC1(c2ccc(Oc3ccccc3)cc2)OC(=O)N(Nc2ccccc2)C1=O (stereo not given),–,inactive
Oc1ccc(Cl)cc1Cc1ccccc1,–,inactive
O=C(O)C(F)(F)C(F)(F)C(F)(F)C(F)(F)C(F)(F)C(F)(F)C(F)(F)F,–,inactive
COP(=O)(OC)OC=C(Cl)Cl,–,inactive
Cc1[nH]c(=O)n(C(C)(C)C)c(=O)c1Cl,–,inactive

SMILES,AC50,outcome
O=C(O)CCCOc1ccc(Cl)cc1Cl,–,inactive
CCCN(CCOc1c(Cl)cc(Cl)cc1Cl)C(=O)n1ccnc1,–,inactive
ClC1C(Cl)C(Cl)C(Cl)C(Cl)C1Cl (stereo not given),–,inactive
O=C(NC(=O)c1c(F)cccc1F)Nc1ccc(OC(F)(F)C(F)OC(F)(F)F)c(Cl)c1 (stereo not given),–,inactive
CNC(=O)/C=C(\C)OP(=O)(OC)OC,–,inactive
Clc1ccccc1-c1nnc(-c2ccccc2Cl)nn1,–,inactive
C[C@H]1[C@H](c2ccc(Cl)cc2)SC(=O)N1C(=O)NC1CCCCC1,–,inactive
N#CN,–,inactive
CCC(C)(C)C(=O)OC1=C(c2ccc(Cl)cc2Cl)C(=O)OC12CCCCC2,–,inactive
CCC(C)(NC(=O)c1cc(Cl)c(C)c(Cl)c1)C(=O)CCl (stereo not given),28.2 µM (active),–
C#CCN1C(=O)COc2cc(F)c(N3C(=O)C4=C(CCCC4)C3=O)cc21,–,inactive
CCc1ccc(C(=O)NN(C(=O)c2cc(C)cc(C)c2)C(C)(C)C)cc1,–,inactive
CCCN(CCC)c1c([N+](=O)[O-])cc(C(F)(F)F)cc1[N+](=O)[O-],–,inactive
CNC(=O)CSP(=S)(OC)OC,–,inactive
COc1nn(CSP(=S)(OC)OC)c(=O)s1,–,inactive
CC(C)(C)C(O)C(Oc1ccc(Cl)cc1)n1cncn1 (stereo not given),43.8 µM (active) and 32.4 µM (active) and 39.9 µM (active),–
CCC(C)Nc1c([N+](=O)[O-])cc(C(C)(C)C)cc1[N+](=O)[O-] (stereo not given),–,inactive
CC(C)OC(=O)Nc1cccc(Cl)c1,–,inactive
CC[C@H](C)[C@H]1O[C@]2(C=C[C@@H]1C)C[C@@H]1C[C@@H](C/C=C(\C)[C@@H](O[C@H]3C[C@H](OC)[C@@H](O[C@H]4C[C@H](OC)[C@@H](O)[C@H](C)O4)[C@H](C)O3)[C@@H](C)/C=C/C=C3\CO[C@@H]4[C@H](O)C(C)=C[C@@H](C(=O)O1)[C@]34O)O2 (tested in a mixture with another compound),–,inactive
